In PubChem BioAssay (NCATS):
Unmarked numbers belong to inactive results. Results filed as inconclusive are left out. Entries that show only a call come without a potency. The source made the active and inactive calls. Unless noted, the call rests on the fitted dose curve; in most records, active means well fitted curve in the direction sought with a large enough effect; inconclusive means small, poorly fitted or top-dose-only effect, or another doubt; inactive means no such curve, though single readings can be large; an effect the other way counts as inactive or inconclusive.

Key:
[1] = NFAT Signaling Pathway (AID 444; active means well fitted curve in either direction with a large enough effect, not every such curve was filed as active;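 further: carbachol stimulus at about its EC50 of 1 µM final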); details: Jurkat NFAT-bla M1, carbachol, beta-lactamase ratio, 5 h; at 38 µM (top of the series)
Outline: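 Read-out: CCF4 FRET ratio (460 nm/530 nm) after 1 h RT dye loading, used for %activity and AC50 from titration series. Cells: Jurkat NFAT-β-lactamase/M1 line, treated with compound plus 1 uM carbachol for 5 h, 37 °C.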

Furin (Homo sapiens) = Furin (Homo sapiens) (UniProt P09958); assay: Furin counterscreen qHTS for Zika virus inhibitors (AID 1347149); details: furin enzymatic counterscreen, fluorogenic substrate; series mostly up to 57.5 µM; further: nearly all actives have a fitted effect of over 70% in size; further: potency means the concentration at half of the fitted maximal effect;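 on activity change, negative = inhibition: purified recombinant full-length human furin enzyme at 5 nM; fluorescence gain from furin cutting a BOC-RVRR-AMC peptide substrate over 15 min; top concentration of the series differs between compounds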
Furin (Homo sapiens), sequence (P09958 whole entry, looked up): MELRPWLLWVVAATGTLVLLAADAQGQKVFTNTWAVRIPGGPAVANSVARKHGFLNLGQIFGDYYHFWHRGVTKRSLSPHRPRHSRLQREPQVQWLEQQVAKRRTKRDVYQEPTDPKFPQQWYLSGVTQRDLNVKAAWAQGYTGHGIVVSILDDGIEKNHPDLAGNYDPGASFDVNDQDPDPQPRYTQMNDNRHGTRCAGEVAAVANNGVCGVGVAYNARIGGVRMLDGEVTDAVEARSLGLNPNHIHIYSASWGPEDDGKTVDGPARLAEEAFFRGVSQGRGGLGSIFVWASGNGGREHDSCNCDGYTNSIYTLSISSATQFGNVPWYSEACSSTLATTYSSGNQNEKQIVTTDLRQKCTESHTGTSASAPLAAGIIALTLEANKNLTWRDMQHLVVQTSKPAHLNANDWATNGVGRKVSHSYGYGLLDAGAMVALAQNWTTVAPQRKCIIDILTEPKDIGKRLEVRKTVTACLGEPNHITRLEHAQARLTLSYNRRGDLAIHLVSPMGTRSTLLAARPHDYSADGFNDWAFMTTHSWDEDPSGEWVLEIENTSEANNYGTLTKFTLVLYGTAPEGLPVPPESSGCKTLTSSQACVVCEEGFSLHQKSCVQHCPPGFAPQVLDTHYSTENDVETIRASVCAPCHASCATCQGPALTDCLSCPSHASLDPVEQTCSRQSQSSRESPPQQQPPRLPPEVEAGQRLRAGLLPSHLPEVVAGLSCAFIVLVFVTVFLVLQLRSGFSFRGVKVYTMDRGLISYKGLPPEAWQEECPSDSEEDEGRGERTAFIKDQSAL
Outline: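 Counterscreen measures cleavage of 2 microM BOC-RVRR-AMC, below its ~15 microM Km, by 5 nM full-length human furin at pH 7.0 after a 15-min compound preincubation. Inhibition derives from the 15-min fluorescence increase at 37C.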

[2] = tested on: Zika virus NS2B-NS3 protease (unlinked complex); assay: Confirmatory screen GU AMC qHTS for Zika virus inhibitors (AID 1347153); details: Recombinant NS2B-NS3 protease, AMC substrate fluorescence; series mostly up to 57.1 µM; further: nearly all actives have a fitted effect of over 70% in size;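 on potency: enzyme at 25 nM with substrate at 10 µM below its Km of 18.3 µM; potency means the concentration at half of the fitted maximal effect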
Outline: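 Noncovalent NS2B hydrophilic domain/NS3 protease complex (25 nM) in 10 mM Tris-HCl pH 8.0, 0.01% Tween 20 was preincubated 15 min at room temperature with compounds. Then 10 µM AMC substrate (Km 18.3 µM) was added; fluorescence was read over 15 min and fitted to a 4-parameter Hill equation.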

[3] = Vero cells viability qHTS for Zika virus inhibitors (AID 1347167); details: cytotoxicity counter-screen (Zika); series mostly up to 45.9 µM
Outline: (§1)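 Luminescent ATP readout (CellTiter Glo) after 30 min at 37 degrees C gives viability; cells in DMEM + 4% FBS were treated 24 to 48 hours with compound, following overnight attachment.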

[4] = HepG2 cells viability qHTS for Zika virus inhibitors (AID 1347168); details: Zika counter-screen; series mostly up to 45.9 µM; further: potency means the concentration at half of the fitted maximal effect
Outline: as §1

[5] = Tertiary RLuc qRT-PCR qHTS assay for Zika virus inhibitors (AID 1347169); details: infected Vero cells, reporter luminescence, 48-72 h; series mostly up to 45.9 µM; further: nearly all actives have a fitted effect of over 55% in size; further: potency means the concentration at half of the fitted maximal effect; on activity change, negative = inhibition: top concentration of the series differs between compounds
Outline: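 Vero, 1,000 cells/well, o/n 37 C; cpd pinned in DMSO; ZIKV-RLuc Cambodian, MOI 1-2, 48-72 h 37 C; live-cell RLuc substrate, lum read at 1-1.5 h.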

[6] = biological target: Cytochrome P450 3A4 (Homo sapiens) (UniProt P08684); assay: qHTS Assay for Inhibitors and Substrates of Cytochrome P450 3A4 (AID 884); details: recombinant CYP3A4, Luciferin-PPXE luminescence; series mostly up to 57.1 µM; further: nearly all actives have a fitted effect of over 50% in size; further: potency means the concentration at half of the fitted maximal effect
Cytochrome P450 3A4 (Homo sapiens), sequence (P08684 whole entry, looked up): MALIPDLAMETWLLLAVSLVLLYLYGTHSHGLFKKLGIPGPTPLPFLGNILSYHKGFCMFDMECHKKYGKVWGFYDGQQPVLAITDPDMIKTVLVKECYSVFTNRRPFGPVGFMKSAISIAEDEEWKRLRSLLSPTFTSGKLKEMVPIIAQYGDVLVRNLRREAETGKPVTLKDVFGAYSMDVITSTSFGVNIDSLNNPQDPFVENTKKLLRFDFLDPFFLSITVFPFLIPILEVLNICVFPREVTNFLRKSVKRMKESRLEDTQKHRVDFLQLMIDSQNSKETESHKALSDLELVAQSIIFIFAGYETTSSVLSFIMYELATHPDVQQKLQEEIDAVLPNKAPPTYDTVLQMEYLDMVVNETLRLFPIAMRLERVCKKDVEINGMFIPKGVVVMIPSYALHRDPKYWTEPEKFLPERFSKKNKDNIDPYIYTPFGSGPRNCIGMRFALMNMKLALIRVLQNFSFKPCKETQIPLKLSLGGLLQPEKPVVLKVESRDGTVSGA
Outline: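 Luminescent readout of luciferin produced by CYP3A4 (20 nM) dealkylation of Luciferin-PPXE, 25 uM (its KM). NADPH-driven reaction ran 60 min at RT after 10 min compound preincubation; data scaled to 57 uM ketoconazole as 100% inhibition.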

[7] = qHTS Assay for Identification of Small Molecule Antagonists for NFkB Signaling Pathway (AID 895; active means well fitted inhibition curve with a large enough effect in the signal ratio, with a control signal flat, not every such curve was filed as active; the % refers to the signal ratio); details: NFkB beta-lactamase reporter cells, FRET ratio 460/530; series mostly up to 38.3 µM
Outline: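 Beta-lactamase reporter read-out (460 and 530 nm emission ratio, 405 nm excitation, 2 hrs substrate loading RT) after 5 hr stimulation with 10 pM TNF alpha in compound-treated NFkB-bla ME-180 cells in low-serum medium.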

[8] = biological target: Cytochrome P450 2C19 (Homo sapiens) (UniProt P33261); assay: qHTS Assay for Inhibitors and Substrates of Cytochrome P450 2C19 (AID 899); details: recombinant CYP2C19, luciferin-H EGE luminescence; series mostly up to 57.1 µM; further: potency means the concentration at half of the fitted maximal effect; nearly all actives have a fitted effect of over 60% in size
Cytochrome P450 2C19 (Homo sapiens), sequence (P33261 whole entry, looked up): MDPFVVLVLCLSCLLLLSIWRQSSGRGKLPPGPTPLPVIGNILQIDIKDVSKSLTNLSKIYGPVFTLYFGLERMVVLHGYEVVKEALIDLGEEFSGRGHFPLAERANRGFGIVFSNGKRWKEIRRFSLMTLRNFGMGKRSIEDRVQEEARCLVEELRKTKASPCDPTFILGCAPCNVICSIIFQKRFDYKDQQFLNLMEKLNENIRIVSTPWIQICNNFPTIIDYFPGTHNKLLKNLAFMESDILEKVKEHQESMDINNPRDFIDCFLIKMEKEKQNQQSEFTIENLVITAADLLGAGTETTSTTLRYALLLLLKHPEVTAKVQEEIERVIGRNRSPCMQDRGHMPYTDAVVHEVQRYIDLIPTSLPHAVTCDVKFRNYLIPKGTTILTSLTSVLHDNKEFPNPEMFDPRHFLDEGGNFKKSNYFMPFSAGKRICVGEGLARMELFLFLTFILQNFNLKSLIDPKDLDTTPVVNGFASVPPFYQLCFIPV
Outline: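 Reactions contain 5nM enzyme, 10uM Luciferin-H EGE (KM) and 50mM KPO4; compound preincubates 10 min at 37C, NADPH regeneration starts turnover for 60 min. Luminescence after detection reagent gives activity.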

[9] = qHTS for differential inhibitors of proliferation of Plasmodium falciparum line 3D7 (AID 1876); further: potency means the concentration at half of the fitted maximal effect; details: P. falciparum 3D7 proliferation inhibition; series mostly up to 28.7 µM
[10] = biological target: RecQ-like DNA helicase BLM (Homo sapiens) (UniProt P54132); assay: qHTS Validation Assay for Inhibitors of Bloom's syndrome helicase (BLM) (AID 2364); details: BLM helicase DNA unwinding, fluorescence, in vitro; series mostly up to 57.1 µM
RecQ-like DNA helicase BLM (Homo sapiens), sequence (P54132 whole entry, looked up): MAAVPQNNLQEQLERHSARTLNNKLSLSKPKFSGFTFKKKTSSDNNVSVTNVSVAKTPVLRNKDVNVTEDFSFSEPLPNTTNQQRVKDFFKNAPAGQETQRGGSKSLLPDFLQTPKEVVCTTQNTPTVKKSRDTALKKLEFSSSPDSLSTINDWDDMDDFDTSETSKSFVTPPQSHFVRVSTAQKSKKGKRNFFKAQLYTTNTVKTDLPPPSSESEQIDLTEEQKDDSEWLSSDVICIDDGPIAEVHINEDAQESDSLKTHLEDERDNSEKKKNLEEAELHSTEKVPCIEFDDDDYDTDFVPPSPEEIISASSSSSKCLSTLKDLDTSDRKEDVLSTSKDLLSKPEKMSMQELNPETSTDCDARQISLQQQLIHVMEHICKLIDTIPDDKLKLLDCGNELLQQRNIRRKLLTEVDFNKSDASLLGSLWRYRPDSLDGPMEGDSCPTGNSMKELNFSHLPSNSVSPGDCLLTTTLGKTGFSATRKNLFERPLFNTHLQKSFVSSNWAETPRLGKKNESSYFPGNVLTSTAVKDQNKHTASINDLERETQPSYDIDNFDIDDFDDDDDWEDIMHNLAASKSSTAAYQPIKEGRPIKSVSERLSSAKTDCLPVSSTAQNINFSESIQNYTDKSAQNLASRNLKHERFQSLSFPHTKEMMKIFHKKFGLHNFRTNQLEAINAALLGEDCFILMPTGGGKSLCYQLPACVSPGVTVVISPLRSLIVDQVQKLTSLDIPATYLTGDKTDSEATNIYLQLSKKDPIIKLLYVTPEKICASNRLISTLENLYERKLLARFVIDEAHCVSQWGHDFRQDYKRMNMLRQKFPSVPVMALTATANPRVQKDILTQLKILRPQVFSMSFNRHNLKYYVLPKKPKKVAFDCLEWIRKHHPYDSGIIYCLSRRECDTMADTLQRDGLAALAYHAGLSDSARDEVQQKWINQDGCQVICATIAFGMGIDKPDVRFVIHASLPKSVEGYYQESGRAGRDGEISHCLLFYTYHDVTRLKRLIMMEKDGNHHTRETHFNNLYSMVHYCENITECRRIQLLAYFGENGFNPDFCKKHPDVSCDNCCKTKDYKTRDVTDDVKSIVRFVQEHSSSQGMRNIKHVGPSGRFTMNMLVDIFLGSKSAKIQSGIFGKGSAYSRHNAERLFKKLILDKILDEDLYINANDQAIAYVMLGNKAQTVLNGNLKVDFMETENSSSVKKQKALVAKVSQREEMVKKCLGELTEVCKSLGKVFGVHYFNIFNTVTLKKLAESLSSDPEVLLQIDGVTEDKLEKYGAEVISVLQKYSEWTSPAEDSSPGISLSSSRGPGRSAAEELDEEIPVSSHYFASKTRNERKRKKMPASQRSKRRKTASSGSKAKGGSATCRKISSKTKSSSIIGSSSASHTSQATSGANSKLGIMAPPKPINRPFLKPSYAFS
Outline: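 Forked 20-bp duplex substrate (200 nM, TAMRA/BHQ-2) plus 2 mM ATP added after 15 min compound preincubation with 50 nM enzyme, pH 8.0, poly(dI-dC) 2.5 ug/ml. Strand separation followed by fluorescence (525/598 nm) over 2 h, normalized to enzyme-free and DMSO controls.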

[11] = Confirmation and Secondary Assay for Modulators of Hemoglobin Beta Chain Splicing at IVS2 654 locus (AID 910); details: HeLa EGFP-654 splicing reporter, GFP fluorescence, 48 h; series mostly up to 46.1 µM;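 further: HeLa cells stably carrying EGFP split by mutant beta-globin IVS2-654 intron; per-well total GFP intensity by laser scanning cytometry after 2-day treatment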
Outline: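 Readout: per-well total peak green fluorescence (488 nm ex, 500–520 nm em) from objects 5–250 µm, reflecting correct splicing of an EGFP-654 reporter. Compounds were applied for 2 days at 37 °C to overnight-plated HeLa EGFP-654 cells; controls were DMSO and 500 nM IVS2-654 PNA.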

[12] = Cell Viability qHTS for small molecule stabilizers of the endoplasmic reticulum resident proteome (AID 1508629); details: cell viability counter-screen, 100 nM thapsigargin for final 4 h;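 further: compound exposure about 46 h in total before the viability read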; further: potency means the concentration at half of the fitted maximal effect;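 on max response: human SH-SY5Y neuroblastoma cells carrying the GLuc-SERCaMP reporter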
[13] = qHTS Assay for Identification of Small Molecule Agonists for Hypoxia Response Element Signaling Pathway (AID 914; active means well fitted activation curve with a large enough effect in the signal ratio, with a control signal flat, not every such curve was filed as active; the % refers to the signal ratio; further: potency means the concentration at half of the fitted maximal effect); details: ME-180 (cervical carcinoma) HRE-bla reporter, beta-lactamase ratio, CoCl2, 17 h; activation: hits give high values
Outline: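 Positive modulation of EC50 CoCl2-induced hypoxia response element signaling is measured in ME-180 cells with a beta-lactamase reporter. Compounds are titrated, incubation runs 17 hours, and %Activity derives from the blue/green ratio.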

[14] = qHTS Assay for Modulators of Human Peripheral Myelin Protein 22 (PMP22) Expression/Activity (AID 1967; active means well fitted curve in the direction sought with a large enough effect in the signal ratio; the % refers to the signal ratio); details: Cell-based PMP22 reporter, dual-color luciferase ratio, mouse Pmp22 promoter in mouse Schwann cells; series mostly up to 115 µM
Outline: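 Luminescence ratio of Pmp22 promoter-driven green luciferase to EF-alpha-driven red luciferase, in engineered mouse MSC80 Schwann cells, served as read-out. Compounds were incubated 24h; untreated cells defined 0% Activity; curves were classified by r2, magnitude and activity.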

[15] = Quantitative high throughput screen for delayed death inhibitors of the malarial parasite plastid, 48 hour incubation (AID 488752); details: Plasmodium falciparum growth; series mostly up to 28.7 µM; further: nearly all actives have a fitted effect of over 65% in size
Outline: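 Cultures: infected erythrocytes at final 2% hematocrit and 0.1% parasitemia in Albumax-supplemented RPMI. Parasites express integrated firefly luciferase. Incubation with compound lasts 48 h before luminescent detection of remaining reporter activity.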

[16] = qHTS for differential inhibitors of proliferation of Plasmodium falciparum line GB4 (AID 1816); details: Potency: Plasmodium falciparum GB4 proliferation inhibition; series mostly up to 28.7 µM;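 further: parasite growth measured after 72 h incubation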; further: potency means the concentration at half of the fitted maximal effect
[17] = qHTS for differential inhibitors of proliferation of Plasmodium falciparum line D10 (AID 1877); details: series mostly up to 28.7 µM;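 further: parasites grown with compound for 72 h before DNA staining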
[18] = Quantitative high throughput screen for delayed death inhibitors of the malarial parasite plastid, 96 hour incubation (AID 488745); details: Plasmodium falciparum growth; series mostly up to 28.7 µM; further: nearly all actives have a fitted effect of over 70% in size
Outline: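 Two-generation (96 h) exposure of luciferase-reporter P. falciparum in erythrocytes, 2% hematocrit, 0.1% parasitemia final, 37 C, 5% CO2, RPMI 1640 with 0.5% Albumax. Growth inhibition scored by reduced luminescence.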

CN(C(=O)Cc1ccc(Cl)c(Cl)c1)[C@@H](CN1CCCC1)c1cccc(OCC(=O)O)c1
activity change, negative = inhibition [1]: 9.54%
Potency (Furin (Homo sapiens)): inactive
Potency [2]: inactive
Potency [3]: inactive
Potency [4]: inactive
Potency [5]: inactive

COC(=O)c1cc2c(cn1)[nH]c1ccccc12
Potency [6]: inactive
Potency [7]: inactive
Potency [8]: 3.98 µM (active)
Potency [9]: inactive
Potency [10]: inactive
Potency (Furin (Homo sapiens)): 24.1 µM (active)
Potency [2]: 24.1 µM (active)
Potency [3]: inactive
Potency [4]: inactive
Potency [5]: inactive

COC1C(O)C(C)O[C@@H](OC2CC[C@@]3(C)C4CC[C@]5(C)C(C6=CC(=O)OC6)CC[C@@]5(O)C4CC[C@@H]3C2)C1O (some centres not stated)
Potency [6]: inactive
Potency [11]: inactive
Potency (Furin (Homo sapiens)): inactive
Potency [3]: inactive
Potency [5]: 0.0658 µM (active)

C[C@@H]1O[C@@H](O[C@H]2C[C@@H](O)[C@]3(CO)C4C(CC[C@]3(O)C2)[C@@]2(O)CC[C@H](C3=CC(=O)OC3)[C@@]2(C)C[C@H]4O)[C@H](O)[C@H](O)[C@H]1O (some centres not stated)
Potency (Furin (Homo sapiens)): inactive
Potency [3]: inactive
Potency [5]: 0.234 µM (active)

CC(C)=CCCC1(C)C=Cc2c(O)c3c(c(CC=C(C)C)c2O1)OC12C(=CC4CC1C(C)(C)OC2(C/C=C(/C)C(=O)O)C4O)C3=O (configuration not stated)
Potency [6]: 20 µM (active)
Potency [11]: inactive
Potency (Furin (Homo sapiens)): inactive
Potency [2]: 17.1 µM (active)
Potency [3]: inactive
Potency [4]: 18.6 µM (active)
Potency [5]: 5.87 µM (active)

CNc1ccc2oc(C[C@@H]3OC4(CC[C@@H]3C)O[C@H]([C@@H](C)C(=O)c3ccc[nH]3)[C@H](C)C[C@H]4C)nc2c1C(=O)O (some centres not stated)
Potency (Furin (Homo sapiens)): 21.5 µM (active)
Potency [2]: 24.1 µM (active)
Potency [4]: 26.2 µM (active)

CO[C@H]1[C@@H](O)CC(OC2[C@@H](O)CC(OC3[C@@H](O)C[C@H](OC4CC[C@@]5(C)C(CCC6C5CC(O)[C@]5(C)[C@H](C7=CC(=O)OC7)CCC65O)C4)O[C@@H]3C)O[C@@H]2C)O[C@@H]1C (some centres not stated)
Potency (Furin (Homo sapiens)): inactive
Potency [3]: inactive
Potency [4]: inactive
Potency [5]: 0.24 µM (active)

Oc1c(Cl)c(Cl)c(Cl)c(Cl)c1Cl
Potency [11]: inactive
Potency (Furin (Homo sapiens)): inactive

Ic1cncc(OC[C@@H]2CCN2)c1
Potency (Furin (Homo sapiens)): inactive
Potency [2]: inactive
Potency [3]: inactive
Potency [4]: inactive
Potency [5]: inactive

COc1cc2c(cc1OCC1CCCC1)N([S+](=O)([O-])c1ccc(Oc3ccccc3)cc1)CC21CCN(CC(=O)O)CC1
Potency (Furin (Homo sapiens)): inactive
Potency [2]: inactive

CC(C)=CCCN1CCC(NC(=O)C(O)(c2ccccc2)C2CCCC2)CC1 (configuration not stated)
max response [12]: 3.9%

CP(=O)(O)CCCN
activity change, negative = inhibition [1]: 0.206%
Potency [7]: inactive
activation [13]: 7.54%
outcome [14]: inactive
Potency [15]: inactive

CC(O)C(C)OC(=O)[C@@H]1C[C@@H]2c3cccc4c3c(cn4C(C)C)C[C@H]2N(C)C1 (some centres not stated)
Potency [16]: 12.6 µM (active)
Potency [9]: 12.6 µM (active)
outcome [14]: inactive

COc1cc(CCN)ccc1O
Potency [16]: inactive
Potency [9]: inactive
Potency [17]: inactive
outcome [14]: inactive
Potency [10]: inactive
Potency [18]: inactive
Potency [15]: inactive

C[C@@H](C(=O)OC1C[C@H]2CC[C@@H](C1)N2C)c1ccc(Br)cc1 (some centres not stated)
max response [12]: -11%

CN1[C@@H]2CC[C@H]1CC(OC(c1ccc(F)cc1)c1ccc(F)cc1)C2 (some centres not stated)
Potency [12]: 25.1 µM (active)

Cn1c2c(c3ccccc31)CCNCC2
Potency [6]: inactive
max response [12]: 24.2%

Oc1ccc2c3c1O[C@H]1c4[nH]c5ccccc5c4C[C@]4(O)[C@H](C2)N(CC2CC2)CC[C@@]314
Potency [7]: inactive

COc1ccc(CCN)cc1O
Potency [16]: inactive
Potency [9]: inactive
Potency [17]: inactive
outcome [14]: inactive
Potency [18]: inactive
Potency [15]: inactive

CC(C)C[C@H](NC(=O)[C@H](Cc1ccccc1)NC(=O)CNC(=O)[C@H](C)NC(=O)[C@@H](N)Cc1ccc(O)cc1)C(=O)O
max response [12]: 9.07%

COc1ccc2c3c([nH]c2c1)C(C)=NCC3
Potency [6]: inactive
Potency [11]: inactive
Potency [13]: 10 µM (active)

C[C@H](N)Cc1c[nH]c2ccc(OCc3cccs3)cc12
activity change, negative = inhibition [1]: 7.25%
Potency [7]: inactive

COc1ccc2c(c1)[nH]c1c(C)nccc12
Potency [11]: inactive

Fc1ccc(C(OCCN2CCN(C/C=C/c3ccccc3)CC2)c2ccc(F)cc2)cc1
Potency [12]: 20 µM (active)

CC[C@H](Oc1ccc(Cl)cc1)C(=O)OC1C[C@H]2CC[C@@H](C1)N2C (some centres not stated)
Potency [8]: 0.0158 µM (active)
max response [12]: 3.6%

CN1CC[C@@]2(c3cccc(O)c3)Cc3nc4ccccc4cc3C[C@H]2C1
max response [12]: -3.73%

Cl.Cl.Cl.Cl.Cl.Cl.N.N.N.N.NNNNN.NNNNN.O.O.[Ru].[Ru].[Ru]
max response [12]: 7.14%

C[N+]1(C)CCc2cc3c(cc2C1C1OC(=O)c2c1ccc1c2OCO1)OCO3 (configuration not stated)
Potency [16]: inactive
Potency [9]: 8.91 µM (active)
Potency [17]: inactive
outcome [14]: inactive
Potency [10]: inactive
Potency [15]: inactive
